# Source: ChEMBL document CHEMBL3988442, “University of Dundee, Small-Polar-MMV Screening Library” (2021)
# In all, about 48,000 compounds went through this assay and about 13,000 (27%) showed an effect of 50% or more. This is one part of the list.
# System: Wolbachia pipientis
# Assay: Anti-Wolbachia Cell-Based Screen
# Type: functional
# Design: scale not given: in the data most compounds retested in dose-response had high values
# Conditions: 5 µM
row,Structure (SMILES),Percent Effect
1,CS(=O)(=O)NCc1ncn2c1CN(C(=O)C1CCCO1)CCC2 (configuration not stated),106.6%
2,CCC(CO)NC(=O)c1cc(COc2ccc(OC)cc2Cl)[nH]n1 (configuration not stated),-12.2%
3,Cc1cnn(CC2CCCCN2C(=O)c2cccc3c2OCO3)c1 (configuration not stated),-2.775%
4,COCC(C)NC(=O)NCCc1cccc(OC)c1O (configuration not stated),-7.103%
5,COCCOCC(=O)Nc1ccccc1F,116.5%
6,CCN1C[C@H]2CCN(c3ncccn3)CC[C@H]2S1(=O)=O,3.931%
7,CNc1cc(C2CCN2c2ncccn2)nc(C)n1 (configuration not stated),95.15%
8,C[C@@H]1CN(Cc2nnc(-c3cccnc3)o2)CC[C@]1(C)O,-2.885%
9,Cc1cccc(S(=O)(=O)N2C[C@H]3C[C@H](C(=O)N(C)C)[C@@H](C2)O3)c1,-13.43%
10,c1ccc(-n2ncc(CNC3CCc4ncnn4C3)n2)cc1 (configuration not stated),-11.2%
11,CCN(CC(=O)NC)S(=O)(=O)c1cnc2c(c1)c(C)nn2C,-1.026%
12,COCC(=O)N1CCC2(COCc3c(C)nc(N(C)C)nc32)C1 (configuration not stated),100.6%
13,O=C(NCC1CCCCC1)c1nnn(-c2ccc(Br)cc2)n1,-0.9526%
14,CS(=O)(=O)c1cccc2c1CCCN2C(=O)Cc1cccc(F)c1,14.6%
15,c1ccc(C2CN(CCc3ccncc3)CCO2)cc1 (configuration not stated),114.6%
16,Cc1ncc(CN(C)C(=O)Nc2cccc(CN3CCOC3=O)c2)s1,6.587%
17,CN1CC(=O)N(c2ccccc2)CC12CCN(Cc1nccs1)C2.O=C(O)C(F)(F)F.O=C(O)C(F)(F)F (configuration not stated),-23.26%
18,COCCn1cnc2c(F)cc(Br)cc2c1=O,109.9%
19,Cc1ccc(C)c(CS(=O)(=O)CC(=O)NCCCOC(C)C)c1,103.7%
20,CS(=O)(=O)N1C[C@@H](C(=O)Nc2cnccn2)C[C@H]2OCC[C@H]21,-10.64%
21,CCc1cnc(N2CC[C@H]3[C@H]2CC(=O)N3c2cccnc2)nc1.O=C(O)C(F)(F)F.O=C(O)C(F)(F)F,-6.023%
22,COc1ccc(CN(C)Cc2nc3c(cnn3C)c(=O)[nH]2)cc1OC,10.06%
23,CN1CCOC(C(=O)N2CCC3(CCCC3)CC2)C1 (configuration not stated),-33.61%
24,Cl.c1cc(CNCc2ccc3c(c2)CCO3)cc(N2CCOCC2)n1,-6.468%
25,CC(=O)NC(=O)C1(CCCc2ccncc2)CCN1 (configuration not stated),96.13%

row,Structure (SMILES),Percent Effect
1,CCC(NC(=O)c1nn(C)cc1C(=O)O)c1ccccc1 (configuration not stated),82.78%
2,CCOc1ccccc1-n1c(C2CC(=O)N(C)C2)n[nH]c1=O (configuration not stated),114.8%
3,O=C(CC1COCCN1)NCCc1nc(Cc2ccccc2)no1 (configuration not stated),18.61%
4,Cc1nc(C)c(Cc2nc(C3CC3)n[nH]2)c(=O)[nH]1,-38.01%
5,COc1nc(C)cc(C)c1CNC(=O)N(C)Cc1cnn(C)c1,-3.346%
6,O=C(NCCC1CN(C2CCCC2)CCO1)c1cc(=O)[nH]c(=O)[nH]1 (configuration not stated),90.1%
7,COc1ccc(C(=O)N(C)Cc2cc(C)on2)c(F)c1,9.615%
8,COc1ccc(F)c(CN2CCCC3(CCN(S(C)(=O)=O)C3)C2)c1 (configuration not stated),-4.467%
9,CN1CCN(C2CCN(CCOc3cccc(Cl)c3)CC2)C1=O,94.86%
10,c1cc(CCN2CCN(c3ccc4nncn4n3)CC2)ccn1,116%
11,Cc1noc(C)c1CC(=O)N1CCC(c2ccn3nccc3n2)CC1,116.9%
12,COc1ccc(CC(=O)N2CCC(c3n[nH]c(C4CC4)n3)CC2)cc1,-2.488%
13,Cc1nc2ccccc2nc1CN1CCOC(Cn2cccn2)C1 (configuration not stated),77.13%
14,Cc1nc(CN2CCOC(Cn3cccn3)C2)nc2ccccc12 (configuration not stated),103.8%
15,CC(C)c1nc(C2CCCN2CCc2ccncc2)no1 (configuration not stated),-3.016%
16,O=C(O)C(F)(F)F.O=C(c1ccncc1)N1CCOC2(COCCN(c3cncnc3)C2)C1 (configuration not stated),-8.943%
17,CC(C)C1=NOC(c2nc(Cc3ccccc3)no2)C1 (configuration not stated),-12.61%
18,CN(C)CC(=O)N1Cc2ncn(C)c2C(COCC2CCOCC2)C1 (configuration not stated),11.09%
19,Cn1cc(CN2CC[C@H]3OCC[C@@H](C(=O)N4CCCCO4)[C@@H]3C2)cn1,16.39%
20,Cc1cc2cc(C(=O)N[C@@H]3CC[C@@H](N4CCCC4)[C@@H]3O)ccc2o1,117.2%
21,CCCN(C)CC1CCN(c2ccc(Br)c(C)n2)C1 (configuration not stated),-15.16%
22,CC(C)NC(=O)C(C)S(=O)(=O)c1cc2c(cc1Cl)OCCO2 (configuration not stated),-0.523%
23,CCN(CC)C(=O)c1ccn(COc2cc(C)cc(C)c2)n1,11.03%
24,O=C1NC2(CCN(C(=O)c3ccnnc3)CC2)CC1c1ccccc1 (configuration not stated),95.48%
25,Cc1ccccc1OCC(=O)N1CC[C@]2(C[C@@H](OCC3CC3)CO2)C1,14.13%

row,Structure (SMILES),Percent Effect
1,COCC(=O)N1CCN(C)CC(Cc2cc(N(C)C)ncn2)C1 (configuration not stated),95.35%
2,CS(=O)(=O)Nc1ccc([C@H]2OCC(=O)N[C@@H]2CO)cc1,-3.066%
3,COc1ccc(CNC(C)c2cnn(C)c2)cc1OC1CCCC1 (configuration not stated),106.9%
4,CN1CCCN(C(C(=O)O)c2ccc3c(c2)OCO3)CC1 (configuration not stated),-6.004%
5,CC(C)Oc1cccc(CN2CCC(c3n[nH]c4ncccc34)CC2)c1,89.98%
6,Cc1ccc(C(=O)NC(CN2CCCC2=O)c2ccccc2)c(=O)[nH]1 (configuration not stated),-15.69%
7,CN(Cc1ccccc1-n1cccn1)c1nc(N)nc2c1CCNCC2,7.066%
8,CCN(CCn1cccn1)Cc1nc(-c2cccc(C)c2)oc1C,-6.378%
9,COc1ccccc1NC(=O)Cc1c(C)nc2c(c1C)c(=O)[nH]n2C,-0.4507%
10,Cc1cc(C(=O)N2CCCC(c3ccc(C(=O)O)cc3)C2)c(C)o1 (configuration not stated),108.3%
11,CCCC(=O)NCC1CCCN(Cc2cc(C)c(C)o2)C1 (configuration not stated),-7.568%
12,CCOc1ccc(N(C)Cc2nnc(C)o2)cc1,3.578%
13,O=C(Nc1nncs1)N(Cc1cccc(O)c1)C1CC1,-1.611%
14,CCN(C)S(=O)(=O)N(Cc1cscn1)c1ccccc1,-21.13%
15,Cc1cnn(C(C)C2CC2)c1NC(=O)c1ccncc1 (configuration not stated),-0.2997%
16,CN1CCC(Cc2nc(-c3cnccn3)n(Cc3ccccc3)n2)CC1,21.66%
17,CC(C)(O)CCc1cccc(C(=O)N2CCC3(CCO3)CC2)c1,8.25%
18,CC(C)c1ncc(S(C)(=O)=O)c(C2CCCNC2)n1 (configuration not stated),16.25%
19,COc1cnc(N2CCC(c3ncc[nH]3)CC2)nc1,16.53%
20,CC(C)CC(=O)N1CC[C@@H]2CN(CC(=O)N(C)C)S(=O)(=O)[C@@H]2CC1,-34.28%
21,CC[C@@H]1N(CC2CCOCC2)CCC[C@]12CCC(=O)N2.O=C(O)C(F)(F)F,-7.738%
22,CNC(=O)CCCNCc1c(C)nn(C)c1N(C)C,-1.91%
23,O=C(Cn1ccnc1)N1C[C@@H]2CC[C@H](Oc3cccc(F)c3)[C@@H]2C1,109%
24,Cc1ccc2c(c1)CN(CC(=O)NCCc1ccc(F)cc1)CC(C)O2 (configuration not stated),6.694%
25,CCOc1ccccc1C(CC(=O)N(C)C)NC(C)=O (configuration not stated),-2.972%

row,Structure (SMILES),Percent Effect
1,Cc1cc(CCC(=O)NCc2nccn2C)ccc1Br,125.4%
2,CNC(=O)C1CCN(Cc2nc(-c3ccc(SC)cc3)oc2C)C1 (configuration not stated),1.342%
3,c1ccc(C2CCCN2C2CCSCC2)nc1 (configuration not stated),-12.25%
4,Cc1ccc(C(=O)NCCN2CCOCC2)cc1N(C)S(C)(=O)=O,-26.4%
5,CC(=O)N1CCN(CC(N)=O)CC(COc2ccccc2)C1 (configuration not stated),106.5%
6,O=C(NCc1ccco1)[C@@]12CCO[C@@H]1CCN(Cc1nccs1)C2,-2.827%
7,CCc1nc(C)sc1CN1CC[C@@](O)(CCOC)[C@H](C)C1,97.23%
8,C=Cc1cccc(CN2C[C@H]3CC[C@@H]2CN(Cc2c(C)noc2C)C3)c1,-8.639%
9,CC(C)(C)S(=O)(=O)c1ccc(N2CCN(c3ccccc3)CC2)nn1,15.82%
10,CN(C)CCN1CC(C(=O)N2CCC(c3cccc(O)c3)CC2)CC1=O (configuration not stated),-14.83%
11,CC(C)(CNC(=O)C1(c2ccccc2)CCOCC1)C(=O)O,1.32%
12,COCCCNC(=O)CN(C)C(C)c1nc(C(C)C)no1 (configuration not stated),126.4%
13,CN(C)CC(=O)N1Cc2cc(-c3cc[nH]n3)ccc2C1c1cnco1 (configuration not stated),-12.12%
14,c1ccc(CNC[C@H]2COCc3nc4cccnc4n32)cc1,10.55%
15,CCC[C@@H]1CN(C(=O)c2cc3ccccc3cc2O)C[C@H]1N(C)C,2.808%
16,CC(C)N(CCNC(=O)c1[nH]nc2ccc(I)cc12)C(C)C,-4.489%
17,CCN(Cc1ccncc1)C(=O)CCn1c(C)cc2ccccc21,-6.043%
18,CCNC(=O)C(C)NC(=O)Nc1ccccc1SCC (configuration not stated),-19.41%
19,CC(C)[C@@H]1CN(Cc2ccccc2C#N)C[C@H]1N(C)C,11.57%
20,COCc1nc(C(=O)NS(=O)(=O)c2ccc(F)c(F)c2)cs1,-13.23%
21,CCN(CC)C(=O)c1ccn(COc2ccccc2)n1,-3.664%
22,CCc1nc(C(=O)N2CCOCC2CC(=O)c2ccccc2)c[nH]1 (configuration not stated),-17.76%
